Laboratory results published in the supplement of paper PMC7156485.
Several values for one entry are separate records, joined by “and”; a condition that tells them apart may be missing. Identical values can stand only once. ± gives the standard deviation of the averaged measurements.

System: HCC1569
Test: cell number relative to DMSO (% of DMSO); higher = more cells (less growth inhibition / toxicity)
Settings: concentration: 10 µM; 24 h
Summary of the method: (§1)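 HCC1569 and TDF cells (800 per well, 384-well plates, RPMI with 10% FBS) were treated with compounds at 10 µM for 24 h at 37 °C, in triplicate. Cells were fixed in 3.7% formaldehyde and stained with a rabbit anti-H1.0 antibody, an AlexaFluor 647 secondary and DAPI; six fields per well were imaged at ×10. H1.0 nuclear intensity or cell number is expressed as percent of the plate DMSO control, taking the median of replicates. HCC1569 values were smoothed for positional effects.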
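Further: TDF denotes transformed human dermal fibroblasts of mesenchymal origin.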

| SMILES | cell number |
| --- | --- |
| Cc1ccc(NC(=O)c2ccc(CN3CCN(C)CC3)cc2)cc1Nc1nc(-c2cccnc2)cs1 [Masatinib(AB1010)] | 82.7 |
| CN(C)c1ccc(C=C2C(=O)Nc3ccccc32)cc1 | 95.9 and 109 and 98.8 |
| CC1COc2c(N3CCN(C)CC3)c(F)cc3c(=O)c(C(=O)O)cn1c23 (stereo unspecified) [Ofloxacin] | 101.5 ± 0.68 |
| CCCCC=CCCCCCCCC(=O)O [9(E)-Tetradecenoic acid] | 98.8 |
| CN=C(NC#N)NCCSCc1nc[nH]c1C [Cimetidine] | 102 ± 1.8 |
| CC(C(=O)O)c1ccc(CC2CCCC2=O)cc1 (stereo unspecified) [loxoprofen] | 103 |
| CCC(C)C(=O)OC1CC(O)C=C2C=CC(C)C(CCC3CC(O)CC(=O)O3)C21 (stereo unspecified) [Pravastatin Lactone] | 101 |
| CCN(CC)C(=S)SSC(=S)N(CC)CC [Disulfiram] | 93.4 ± 1.7 |
| COc1ccc(S(=O)(=O)Nc2cc(Cl)cc(Cl)c2OC)cc1N1CCNCC1.Cl | 100 |
| CC(=O)OC1CC2(C)C(CC(O)C3C4(C)CCC(O)C(C)C4CCC32C)C1=C(CCC=C(C)C)C(=O)[O-].[Na+] (stereo unspecified) [Fusidic acid sodium] | 105 |
| O=C([O-])C=CC(O)c1ccc(Cl)cc1.[Na+] (stereo unspecified) | 105 |
| O=C(c1cc(O)c(O)c([N+](=O)[O-])c1)c1ccccc1F | 106 |
| Cc1cn(C2CC(N=[N+]=[N-])C(CO)O2)c(=O)[nH]c1=O (stereo unspecified) [3'-Azido-3'-deoxythymidine] | 104.8 ± 0.49 |
| COc1cc2nc(N3CCN(C(=O)C4COc5ccccc5O4)CC3)nc(N)c2cc1OC (stereo unspecified) [Doxazosin] | 96.5 |
| OCC1OC(n2cnc3c(NCCc4ccccc4)ncnc32)C(O)C1O (stereo unspecified) [N6-2-Phenylethyladenosine] | 99.4 |
| CCCC(=O)NCCc1c2n(c3ccc(OC)cc13)CCCc1ccccc1-2 | 96.8 |

System: TDF
Test: as above
Settings: concentration: 10 µM; 24 h
Summary of the method: as §1

| SMILES | cell number |
| --- | --- |
| COc1ccc2cc(OCC3(C(=O)O)CN(C(=O)c4ccc(F)cc4)C3)ccc2c1 | 103 |
| CN1CCCC1c1cccnc1.Cc1ccc(C(=O)OC(C(=O)O)C(OC(=O)c2ccc(C)cc2)C(=O)O)cc1 (stereo not drawn) [(+)-Nicotine (+)-di-p-toluoyl tartrate] | 109 |
| CCCC(=O)NCCc1c2n(c3ccc(OC)cc13)Cc1ccccc1-2 | 99.3 |
| Nc1nc(Cl)nc2c1ncn2C1OC(CO)C(O)C1F (stereo unspecified) [Clofarabine] | 45.3 |
| Clc1ccc(CCC(Cn2ccnc2)Sc2c(Cl)cccc2Cl)cc1.O=[N+]([O-])O (stereo unspecified) [Butoconazole nitrate] | 99.7 |
| Cl.O=C(O)C1=CCNCC1 [Isoguvacine hydrochloride] | 108 |
| CC(=O)NC1C(N=C(N)N)C=C(C(=O)O)OC1C(O)C(O)CO (stereo unspecified) | 115 |
| CC1CC2C3CCC4=CC(=O)C=CC4(C)C3(F)C(O)CC2(C)C1(O)C(=O)CO (stereo unspecified) [Betamethasone] | 106 |
| COc1cc(-c2oc3cc(O)cc(O)c3c(=O)c2OC2OC(CO)C(O)C(O)C2O)ccc1O (stereo unspecified) [Isorhamnetine-3-glucoside] | 98.2 |
| O=c1cc(-c2ccc(O)cc2)oc2cc(O)cc(O)c12 [Apigenin] | 104 ± 3.7 |
| NC(=O)N1C(=O)/C(=C(\O)c2cccs2)c2cc(Cl)ccc21 | 104 |
| COC1CC2CCC(C)C(O)(O2)C(=O)C(=O)N2CCCCC2C(=O)OC(C(C)CC2CCC(O)C(OC)C2)CC(=O)C(C)C=C(C)C(O)C(OC)C(=O)C(C)CC(C)C=CC=CC=C1C (stereo unspecified) [Rapamycin] | 92.4 ± 8.9 |
| C#CC1(O)CCC2C3CCC4=CC(=O)CCC4C3CCC21CC (stereo unspecified) [Levonorgestrel] | 91.5 |
| CC(=O)OC1C(C)OC(Oc2c(-c3ccc(O)cc3)oc3cc(O)cc(O)c3c2=O)C(O)C1OC(C)=O (stereo unspecified) [RSK Inhibitor, SL0101] | 92.8 |
| COc1cc2c(cc1OC)-c1cc(=Nc3c(C)cc(C)cc3C)n(C)c(=O)n1CC2.Cl [Trequinsin hydrochloride] | 111 |
| Nc1nc(Nc2ccc(S(N)(=O)=O)cc2)nn1C(=S)Nc1c(F)cccc1F [Cdk1/2 Inhibitor III] | 14.2 |
| O=C1CC(c2ccc(O)c(O)c2)Oc2c1ccc(OC1OC(CO)C(O)C(O)C1O)c2O (stereo unspecified) [Flavanomarein] | 98.6 |
| Cl.O=C(O)C1=CCCNC1 [Guvacine hydrochloride] | 99.1 |
| Cc1cc(NC(=O)CS(=O)(=O)c2cn(Cc3cc(Br)ccc3F)c3ccccc23)no1 | 99.6 |
| CC(C)Cc1ccc(C(C)C(=O)NO)cc1 (stereo unspecified) [Ibuproxam] | 101 |

| SMILES | cell number |
| --- | --- |
| CC(=O)OC1(C(C)=O)CCC2C3CC(C)C4=CC(=O)CCC4(C)C3CCC21C (stereo unspecified) [Medroxyprogesterone 17-Acetate] | 112 |
| Cc1ccc(NC(=O)c2ccc(CN3CCN(C)CC3)cc2)cc1Nc1nccc(-c2cccnc2)n1 [Imatinib] | 101 |
| CCCc1cc(C(N)=S)ccn1 [Prothionamide] | 97.3 |
| CCCCCCCCc1ccc(CCC(N)(CO)CO)cc1.Cl | 17.4 |
| Cc1ccc(NC(=O)c2ccc(CN3CCN(C)CC3)cc2)cc1Nc1nc(-c2cccnc2)cs1 [Masatinib(AB1010)] | 79.9 |
| CN(C)c1ccc(C=C2C(=O)Nc3ccccc32)cc1 | 86.6 and 102 and 98.2 |
| CC1COc2c(N3CCN(C)CC3)c(F)cc3c(=O)c(C(=O)O)cn1c23 (stereo unspecified) [Ofloxacin] | 101 ± 5.3 |
| CCCCC=CCCCCCCCC(=O)O [9(E)-Tetradecenoic acid] | 106 |
| CN=C(NC#N)NCCSCc1nc[nH]c1C [Cimetidine] | 100 ± 12 |
| CC(C(=O)O)c1ccc(CC2CCCC2=O)cc1 (stereo unspecified) [loxoprofen] | 95.9 |
| CCC(C)C(=O)OC1CC(O)C=C2C=CC(C)C(CCC3CC(O)CC(=O)O3)C21 (stereo unspecified) [Pravastatin Lactone] | 109 |
| CCN(CC)C(=S)SSC(=S)N(CC)CC [Disulfiram] | 39 ± 4.7 |
| COc1ccc(S(=O)(=O)Nc2cc(Cl)cc(Cl)c2OC)cc1N1CCNCC1.Cl | 100 |
| CC(=O)OC1CC2(C)C(CC(O)C3C4(C)CCC(O)C(C)C4CCC32C)C1=C(CCC=C(C)C)C(=O)[O-].[Na+] (stereo unspecified) [Fusidic acid sodium] | 113 |
| O=C([O-])C=CC(O)c1ccc(Cl)cc1.[Na+] (stereo unspecified) | 97.4 |
| O=C(c1cc(O)c(O)c([N+](=O)[O-])c1)c1ccccc1F | 106 |
| Cc1cn(C2CC(N=[N+]=[N-])C(CO)O2)c(=O)[nH]c1=O (stereo unspecified) [3'-Azido-3'-deoxythymidine] | 101 ± 7.6 |
| COc1cc2nc(N3CCN(C(=O)C4COc5ccccc5O4)CC3)nc(N)c2cc1OC (stereo unspecified) [Doxazosin] | 107 |
| OCC1OC(n2cnc3c(NCCc4ccccc4)ncnc32)C(O)C1O (stereo unspecified) [N6-2-Phenylethyladenosine] | 113 |
| CCCC(=O)NCCc1c2n(c3ccc(OC)cc13)CCCc1ccccc1-2 | 109 |
